Results: ChEMBL document CHEMBL3433997, “St. Jude Leishmania screening dataset” (2016)

The molecules below were run against Solute carrier family 2, facilitated glucose transporter member 1 (Homo sapiens) (UniProt P11166) (assay: ST_JUDE_LEISH: Cytotoxicity at 2uM final concentration against transgenic Leishmania Mexicana promastigotes LmGLUT1 that are glucose transport deficient and complemented with the human glucose transporter GLUT1. Activity is measured by DNA content using SYBR green in vitro).
Assay type: functional

Sequence of Solute carrier family 2, facilitated glucose transporter member 1 (Homo sapiens) (P11166 whole entry): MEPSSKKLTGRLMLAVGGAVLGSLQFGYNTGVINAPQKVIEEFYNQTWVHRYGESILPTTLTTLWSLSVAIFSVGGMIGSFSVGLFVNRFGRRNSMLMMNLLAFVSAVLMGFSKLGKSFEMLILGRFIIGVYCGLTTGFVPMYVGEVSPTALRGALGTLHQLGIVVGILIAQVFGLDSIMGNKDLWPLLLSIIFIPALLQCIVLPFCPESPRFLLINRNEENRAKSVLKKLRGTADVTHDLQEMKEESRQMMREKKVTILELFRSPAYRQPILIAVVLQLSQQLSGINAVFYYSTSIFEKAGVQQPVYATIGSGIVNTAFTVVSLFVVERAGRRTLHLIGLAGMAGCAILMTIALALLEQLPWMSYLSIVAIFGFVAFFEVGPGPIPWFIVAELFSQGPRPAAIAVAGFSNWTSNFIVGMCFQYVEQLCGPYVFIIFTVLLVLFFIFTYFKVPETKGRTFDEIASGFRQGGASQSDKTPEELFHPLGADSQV

SMILES	inhibition
O=C(Nc1ccc(Cl)cc1)N[C@H]1CCN(CCCCCNC(=O)C2CC2c2ccc(Cl)c(Cl)c2)C1 (stereo not given in full)	8.91%
COc1ccc(CNC2CCN(C)CC2)cc1-c1ccc(S(=O)(=O)NCc2ccccc2)c(C)c1	7.68%
Cc1cc(OCC2CCN(c3ncc(C(=O)Nc4ccccc4)cc3Cl)CC2)ccc1F	1.05%
CC(C)c1ccc(C2CCN(CCCCNC(=O)c3ccc(NC(=O)c4ccc(C(F)(F)F)cc4)cc3)CC2)c(O)c1	4.75%
O=C1O[C@H](c2ccccc2)[C@H](c2ccccc2)N(C(=O)OCc2ccccc2)[C@H]1Cc1ccccc1C1CCCC1	1.05%
O=C(/C=C/c1ccc(Cl)c(Cl)c1)NCCCCCN1CCC(NC(=O)Nc2ccc(OC(F)F)cc2)CC1	-1.59%
CN(C)c1ccc(-c2ccc(C(=O)NC3CCN(Cc4ccc(F)cc4)CC3)s2)cc1	5.83%
COc1ccc(C)c(Nc2ccnc(Nc3cccc(-c4nc5ccccc5[nH]4)c3)n2)c1	3.82%
O=C(Cn1c(SCc2cccc(F)c2F)cc(=O)c2ccccc21)N(Cc1ccc(-c2ccc(C(F)(F)F)cc2)cc1)C1CCN(CCO)CC1	-0.08%
CCc1ccc(CN2CCC(NC(=O)c3ccc(-c4ccccc4F)s3)CC2)cc1	0.37%
CN(C)CCCOc1c(C(C)(C)C)cc(-c2cc(C(C)(C)C)c(OCCCN(C)C)c(C(C)(C)C)c2)cc1C(C)(C)C	7.07%
C[C@@H](Oc1cc(-n2cnc3ccc(NC(=O)CCN4CCCCC4)cc32)sc1C(N)=O)c1ccccc1Cl	8.99%
O=C1Nc2cccc3c2C1(CCCCCN1CCC(c2c[nH]c4ccncc24)CC1)CCC3 (stereo not given)	1%
OC1CCC(Nc2ccc3ncc(-c4ccc5ccccc5c4)n3n2)CC1 (stereo not given)	1.14%
N#Cc1ccc2c(c1)CCN(CCC1CCC(NC(=O)Nc3ccnc4ccccc34)CC1)C2 (stereo not given)	4.82%
CN1CCN(CC(=O)Nc2ccc(-c3ccc(-c4nc5cc(C(F)(F)F)ccc5[nH]4)cc3)cc2)CC1	2.58%
Cc1ccc(C(C)C)c(Oc2ccc3nc(N)nc(N)c3c2)c1	13.2%
Cc1nnc(N2C(=N)SC(=Cc3ccc(-c4ccc(OC(F)(F)F)cc4)o3)C2=O)s1	4.77%
Cc1cc(Nc2ccc(O)cc2)nc2cc(O)ccc12	3.16%
CCC[C@@H]([C@@H](CC1CCCCC1)C(=O)N[C@H](C(=O)Nc1nccc(N)n1)C(C)(C)C)N(O)C=O	3.28%

SMILES	inhibition
COc1ccc2ncc(F)c(CCN3CC(O)C(CNCc4ccc5ccccc5c4)C3)c2n1 (stereo not given)	15.5%
COc1ccccc1N1CCN(C(C(=O)NCc2ccc3c(c2)OCO3)c2ccc3c(c2)OCCCO3)CC1 (stereo not given)	1.2%
CC(C)CSc1cc(C(=O)Nc2cc(Cl)ccc2O)ccn1	-0.74%
CCOC(=O)C1=C(C)N=c2sc(=Cc3cc(Cl)ccc3O)c(=O)n2C1c1cc(OC)c(OC)cc1Br (stereo not given)	7%
C/C=C/C=C/C1=NCCc2cc(OCCC)ccc21	71.8%
COc1ccc2nccc([C@@H](O)CN3CCC(NCCc4c[nH]c5ccccc45)CC3)c2c1	9.59%
COc1ccc2nccc([C@@H](O)CN3CCC(NCc4nc5c(C#N)cccc5[nH]4)CC3)c2c1	3.6%
CCN(CC)CCN(CCCc1ccc(-c2ccc(C(F)(F)F)cc2)cc1)C(=O)Cn1c(CCc2cccc(F)c2F)nc(=O)c2c1CCC2	-2.04%
COC(=O)c1cccc(CNCc2cccc(-c3ccc(-c4nc5ccccc5[nH]4)s3)c2)c1	0.25%
COc1cc(CCCON2C(=N)N=C(N)NC2(C)C)cc(OC)c1OC	1.04%
COC(=O)c1ccc2nc(-c3ccc(/C=C/C(=O)NC4CCN(Cc5ccccc5)CC4)cc3)[nH]c2c1	0.71%
CCN(CC)CCOc1ccc(N(Cc2ccc(C(C)(C)C)cc2)C(=O)c2ccc(Cc3ccccc3)cc2)cc1OC	17.8%
CC(C)N(Cc1ccc(-c2ccc(C(F)(F)F)cc2)cc1)C(=O)Cn1c(CCc2cccc(F)c2F)cc(=O)c2ccc(CCCN3CCCCC3)cc21	3.56%
Cc1ccc(NC(=O)c2cccc(CN3CCCN(Cc4cccc(O)c4)CC3)c2)cc1	-0.49%
COc1ccc(-c2nc3c4ccccc4c4ccc(I)cc4c3[nH]2)cc1	5.22%
CC(C)c1ccc(CN2CCC(CNC(=O)c3cc(-c4ccc(N(C)C)cc4)cs3)C2)cc1 (stereo not given)	2.27%
O=C(/C=C/c1ccc(Cl)c(Cl)c1)NC1CCC(CN2CCC(c3coc4ccccc34)CC2)CC1 (stereo not given)	-1.76%
CC(C)COc1ccc(Cl)cc1Cc1nc(-c2nc3ccc(CN(C)C)cc3[nH]2)co1	4.88%
CCCN(C(=O)c1ccccc1C)c1nnc(-c2cccc(C)c2)s1	-3.02%
Nc1nc(N)c2c(ccc3c2cnn3S(=O)(=O)N2CCCC2)n1	-1.43%

The molecules below were run against Hexose transporter 1 (Plasmodium falciparum) (UniProt O97467) (assay: ST_JUDE_LEISH: Cytotoxicity at 2uM final concentration against transgenic Leishmania Mexicana promastigotes LmPfHT that are glucose transport deficient and complemented with the Plasmodium falciparum hexose transporter. Activity is measured by DNA content using SYBR green in vitro).
Assay type: functional

SMILES	inhibition
O=C(Nc1ccc(Cl)cc1)N[C@H]1CCN(CCCCCNC(=O)C2CC2c2ccc(Cl)c(Cl)c2)C1 (stereo not given in full)	6.32%
COc1ccc(CNC2CCN(C)CC2)cc1-c1ccc(S(=O)(=O)NCc2ccccc2)c(C)c1	8.41%
Cc1cc(OCC2CCN(c3ncc(C(=O)Nc4ccccc4)cc3Cl)CC2)ccc1F	-2.28%
CC(C)c1ccc(C2CCN(CCCCNC(=O)c3ccc(NC(=O)c4ccc(C(F)(F)F)cc4)cc3)CC2)c(O)c1	3.96%
O=C1O[C@H](c2ccccc2)[C@H](c2ccccc2)N(C(=O)OCc2ccccc2)[C@H]1Cc1ccccc1C1CCCC1	2.14%
O=C(/C=C/c1ccc(Cl)c(Cl)c1)NCCCCCN1CCC(NC(=O)Nc2ccc(OC(F)F)cc2)CC1	-0.5%
CN(C)c1ccc(-c2ccc(C(=O)NC3CCN(Cc4ccc(F)cc4)CC3)s2)cc1	-1.68%
COc1ccc(C)c(Nc2ccnc(Nc3cccc(-c4nc5ccccc5[nH]4)c3)n2)c1	1.79%
O=C(Cn1c(SCc2cccc(F)c2F)cc(=O)c2ccccc21)N(Cc1ccc(-c2ccc(C(F)(F)F)cc2)cc1)C1CCN(CCO)CC1	-0.44%
CCc1ccc(CN2CCC(NC(=O)c3ccc(-c4ccccc4F)s3)CC2)cc1	0.03%
CN(C)CCCOc1c(C(C)(C)C)cc(-c2cc(C(C)(C)C)c(OCCCN(C)C)c(C(C)(C)C)c2)cc1C(C)(C)C	4.77%
C[C@@H](Oc1cc(-n2cnc3ccc(NC(=O)CCN4CCCCC4)cc32)sc1C(N)=O)c1ccccc1Cl	5.72%
O=C1Nc2cccc3c2C1(CCCCCN1CCC(c2c[nH]c4ccncc24)CC1)CCC3 (stereo not given)	2.45%
OC1CCC(Nc2ccc3ncc(-c4ccc5ccccc5c4)n3n2)CC1 (stereo not given)	3.23%
N#Cc1ccc2c(c1)CCN(CCC1CCC(NC(=O)Nc3ccnc4ccccc34)CC1)C2 (stereo not given)	3.39%
CN1CCN(CC(=O)Nc2ccc(-c3ccc(-c4nc5cc(C(F)(F)F)ccc5[nH]4)cc3)cc2)CC1	0.64%
Cc1ccc(C(C)C)c(Oc2ccc3nc(N)nc(N)c3c2)c1	8.97%
Cc1nnc(N2C(=N)SC(=Cc3ccc(-c4ccc(OC(F)(F)F)cc4)o3)C2=O)s1	2.59%
Cc1cc(Nc2ccc(O)cc2)nc2cc(O)ccc12	1.93%
CCC[C@@H]([C@@H](CC1CCCCC1)C(=O)N[C@H](C(=O)Nc1nccc(N)n1)C(C)(C)C)N(O)C=O	4.83%

SMILES	inhibition
COc1ccc2ncc(F)c(CCN3CC(O)C(CNCc4ccc5ccccc5c4)C3)c2n1 (stereo not given)	16.6%
COc1ccccc1N1CCN(C(C(=O)NCc2ccc3c(c2)OCO3)c2ccc3c(c2)OCCCO3)CC1 (stereo not given)	1.04%
CC(C)CSc1cc(C(=O)Nc2cc(Cl)ccc2O)ccn1	-0.12%
CCOC(=O)C1=C(C)N=c2sc(=Cc3cc(Cl)ccc3O)c(=O)n2C1c1cc(OC)c(OC)cc1Br (stereo not given)	6.74%
C/C=C/C=C/C1=NCCc2cc(OCCC)ccc21	74.1%
COc1ccc2nccc([C@@H](O)CN3CCC(NCCc4c[nH]c5ccccc45)CC3)c2c1	11%
COc1ccc2nccc([C@@H](O)CN3CCC(NCc4nc5c(C#N)cccc5[nH]4)CC3)c2c1	3.33%
CCN(CC)CCN(CCCc1ccc(-c2ccc(C(F)(F)F)cc2)cc1)C(=O)Cn1c(CCc2cccc(F)c2F)nc(=O)c2c1CCC2	-0.48%
COC(=O)c1cccc(CNCc2cccc(-c3ccc(-c4nc5ccccc5[nH]4)s3)c2)c1	2.5%
COc1cc(CCCON2C(=N)N=C(N)NC2(C)C)cc(OC)c1OC	-0.26%
COC(=O)c1ccc2nc(-c3ccc(/C=C/C(=O)NC4CCN(Cc5ccccc5)CC4)cc3)[nH]c2c1	5.26%
CCN(CC)CCOc1ccc(N(Cc2ccc(C(C)(C)C)cc2)C(=O)c2ccc(Cc3ccccc3)cc2)cc1OC	14.8%
CC(C)N(Cc1ccc(-c2ccc(C(F)(F)F)cc2)cc1)C(=O)Cn1c(CCc2cccc(F)c2F)cc(=O)c2ccc(CCCN3CCCCC3)cc21	4.4%
Cc1ccc(NC(=O)c2cccc(CN3CCCN(Cc4cccc(O)c4)CC3)c2)cc1	0.65%
COc1ccc(-c2nc3c4ccccc4c4ccc(I)cc4c3[nH]2)cc1	2.48%
CC(C)c1ccc(CN2CCC(CNC(=O)c3cc(-c4ccc(N(C)C)cc4)cs3)C2)cc1 (stereo not given)	3.51%
O=C(/C=C/c1ccc(Cl)c(Cl)c1)NC1CCC(CN2CCC(c3coc4ccccc34)CC2)CC1 (stereo not given)	1.76%
CC(C)COc1ccc(Cl)cc1Cc1nc(-c2nc3ccc(CN(C)C)cc3[nH]2)co1	4.73%
CCCN(C(=O)c1ccccc1C)c1nnc(-c2cccc(C)c2)s1	-1.93%
Nc1nc(N)c2c(ccc3c2cnn3S(=O)(=O)N2CCCC2)n1	0.03%
